# Columns and labels:
# Test in all cases: DAPPL (digital affinity profiling via proximity ligation, sequencing); 10 mM Tris-HCl pH 7.5, 50 mM NaCl, 1 mM DTT, 4% glycerol, room temperature, 30 min; GST-TFs on glutathione beads, 16-mer random dsDNA library, 0.1% formaldehyde crosslink after washing; high values mean tight binding
# [1] = target: T1, FLI1 (Homo sapiens, UniProt Q01543 1-452); conditions: protein: recombinant; tags: N-terminal GST; dsDNA, one strand shown
# T1 sequence: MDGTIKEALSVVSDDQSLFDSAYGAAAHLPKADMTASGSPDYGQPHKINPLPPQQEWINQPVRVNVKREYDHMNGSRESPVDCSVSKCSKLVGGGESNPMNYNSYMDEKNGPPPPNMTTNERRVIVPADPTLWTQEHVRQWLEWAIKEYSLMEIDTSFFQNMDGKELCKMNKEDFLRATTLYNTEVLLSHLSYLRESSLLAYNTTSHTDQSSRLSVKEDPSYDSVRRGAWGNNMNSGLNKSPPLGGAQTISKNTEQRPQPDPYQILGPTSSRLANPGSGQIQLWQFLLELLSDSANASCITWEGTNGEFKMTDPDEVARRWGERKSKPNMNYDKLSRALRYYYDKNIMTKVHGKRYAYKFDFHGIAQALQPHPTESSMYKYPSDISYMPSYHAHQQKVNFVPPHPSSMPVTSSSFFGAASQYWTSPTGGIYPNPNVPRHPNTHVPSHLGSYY
# Outline: (§1)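 Sequencing on an Illumina NextSeq500 followed washing, crosslinking with 0.1% formaldehyde, proximity ligation (BsaI/T4 ligase, 1 h, 37 °C) and PCR amplification of pools that had been incubated for 30 min at room temperature with 200 nmole of a random double-stranded 16-mer DNA library in Tris/NaCl/DTT/glycerol buffer. Each pool held DNA-barcoded human transcription factors, expressed in yeast as GST fusions and captured on glutathione beads, plus a tag-only sample. Binding signal is a hexamer's read frequency for a factor divided by its frequency in the tag-only sample.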
# [2] = target: T2, ELK1 (Homo sapiens, UniProt P19419 1-428); conditions: protein: recombinant; tags: N-terminal GST; dsDNA, one strand shown
# T2 sequence: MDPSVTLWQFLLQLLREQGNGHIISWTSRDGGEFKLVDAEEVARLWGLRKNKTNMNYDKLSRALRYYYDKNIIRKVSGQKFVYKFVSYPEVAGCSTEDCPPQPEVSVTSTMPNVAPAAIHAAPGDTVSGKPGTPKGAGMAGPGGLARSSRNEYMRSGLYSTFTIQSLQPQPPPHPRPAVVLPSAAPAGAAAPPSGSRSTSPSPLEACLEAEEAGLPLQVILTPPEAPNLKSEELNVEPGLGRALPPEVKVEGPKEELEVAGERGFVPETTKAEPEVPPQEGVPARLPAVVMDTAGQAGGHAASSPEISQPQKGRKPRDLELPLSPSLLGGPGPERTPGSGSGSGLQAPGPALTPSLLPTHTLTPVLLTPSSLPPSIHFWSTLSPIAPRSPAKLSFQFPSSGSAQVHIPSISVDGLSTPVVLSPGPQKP
# Outline: as §1
# [3] = target: HSF1 (Homo sapiens, UniProt Q00613 1-529); conditions: protein: recombinant; tags: N-terminal GST; chain copies: 3; dsDNA, one strand shown
# Chain of HSF1 (Q00613 whole entry): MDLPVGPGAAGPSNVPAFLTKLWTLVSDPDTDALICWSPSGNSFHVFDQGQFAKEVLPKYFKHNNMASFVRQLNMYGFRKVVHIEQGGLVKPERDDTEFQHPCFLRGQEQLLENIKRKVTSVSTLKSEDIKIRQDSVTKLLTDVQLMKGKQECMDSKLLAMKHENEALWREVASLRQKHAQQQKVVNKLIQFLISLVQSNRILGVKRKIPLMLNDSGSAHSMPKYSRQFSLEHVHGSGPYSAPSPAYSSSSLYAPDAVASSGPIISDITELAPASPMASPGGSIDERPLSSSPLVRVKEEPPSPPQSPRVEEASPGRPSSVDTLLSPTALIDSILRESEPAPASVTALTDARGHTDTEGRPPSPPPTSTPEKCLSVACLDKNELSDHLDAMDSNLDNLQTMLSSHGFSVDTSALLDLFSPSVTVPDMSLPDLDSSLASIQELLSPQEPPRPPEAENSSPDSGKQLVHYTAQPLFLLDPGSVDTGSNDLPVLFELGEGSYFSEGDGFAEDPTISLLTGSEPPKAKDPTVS
# Outline: as §1
# [4] = target: ELF4 (Homo sapiens, UniProt Q99607 1-663); conditions: protein: recombinant; tags: N-terminal GST; dsDNA, one strand shown
# Chain of ELF4 (Q99607 whole entry): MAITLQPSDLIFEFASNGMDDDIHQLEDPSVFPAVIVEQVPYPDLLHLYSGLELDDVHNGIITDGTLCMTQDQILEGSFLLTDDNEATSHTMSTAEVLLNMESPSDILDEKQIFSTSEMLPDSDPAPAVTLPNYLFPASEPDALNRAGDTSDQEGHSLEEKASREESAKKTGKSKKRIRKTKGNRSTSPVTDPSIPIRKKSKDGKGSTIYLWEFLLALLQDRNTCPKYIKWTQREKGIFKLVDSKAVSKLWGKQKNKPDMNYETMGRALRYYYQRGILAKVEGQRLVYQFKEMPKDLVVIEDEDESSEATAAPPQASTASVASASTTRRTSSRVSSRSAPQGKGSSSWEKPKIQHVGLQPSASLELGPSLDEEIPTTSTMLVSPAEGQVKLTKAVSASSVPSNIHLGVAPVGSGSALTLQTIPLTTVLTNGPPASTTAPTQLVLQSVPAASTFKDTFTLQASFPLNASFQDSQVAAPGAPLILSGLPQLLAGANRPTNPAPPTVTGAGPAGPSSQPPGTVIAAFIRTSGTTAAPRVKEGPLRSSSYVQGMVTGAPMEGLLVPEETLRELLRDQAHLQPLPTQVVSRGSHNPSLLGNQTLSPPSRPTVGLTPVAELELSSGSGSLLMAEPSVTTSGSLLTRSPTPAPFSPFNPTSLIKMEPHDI
# Outline: as §1
# [5] = target: T3, ELF3 (Homo sapiens, UniProt P78545 1-371); conditions: protein: recombinant; tags: N-terminal GST; dsDNA, one strand shown
# T3 sequence: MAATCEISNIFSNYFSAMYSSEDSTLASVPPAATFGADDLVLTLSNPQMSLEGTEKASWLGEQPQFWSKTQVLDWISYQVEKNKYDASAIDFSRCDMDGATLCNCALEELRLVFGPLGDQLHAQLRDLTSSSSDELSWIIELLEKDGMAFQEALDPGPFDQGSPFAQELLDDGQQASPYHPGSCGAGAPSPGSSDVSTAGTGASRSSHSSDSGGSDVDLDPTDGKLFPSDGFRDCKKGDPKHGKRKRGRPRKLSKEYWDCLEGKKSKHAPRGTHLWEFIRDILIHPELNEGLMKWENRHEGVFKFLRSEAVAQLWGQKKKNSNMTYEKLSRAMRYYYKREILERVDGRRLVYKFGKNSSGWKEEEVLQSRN
# Outline: as §1
# [6] = target: T4, ERF (Homo sapiens, UniProt P50548 1-548); conditions: protein: recombinant; tags: N-terminal GST; dsDNA, one strand shown
# T4 sequence: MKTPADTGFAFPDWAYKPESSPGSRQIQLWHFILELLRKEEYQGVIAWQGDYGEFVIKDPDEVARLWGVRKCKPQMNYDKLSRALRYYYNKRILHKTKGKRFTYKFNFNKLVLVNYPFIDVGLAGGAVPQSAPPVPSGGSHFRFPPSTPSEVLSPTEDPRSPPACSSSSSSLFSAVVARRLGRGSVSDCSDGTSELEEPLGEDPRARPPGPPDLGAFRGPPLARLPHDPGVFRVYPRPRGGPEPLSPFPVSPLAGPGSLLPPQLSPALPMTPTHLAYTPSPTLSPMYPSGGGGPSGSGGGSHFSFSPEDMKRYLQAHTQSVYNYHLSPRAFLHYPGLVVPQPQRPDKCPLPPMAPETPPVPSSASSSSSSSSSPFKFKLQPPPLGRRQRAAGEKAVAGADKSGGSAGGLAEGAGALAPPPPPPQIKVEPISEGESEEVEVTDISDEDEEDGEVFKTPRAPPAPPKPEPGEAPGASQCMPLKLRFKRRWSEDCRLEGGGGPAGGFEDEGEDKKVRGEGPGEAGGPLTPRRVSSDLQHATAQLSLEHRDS
# Outline: as §1
# [7] = target: T5, ETV7 (Homo sapiens, UniProt Q9Y603 1-341); conditions: protein: recombinant; tags: N-terminal GST; dsDNA, one strand shown
# T5 sequence: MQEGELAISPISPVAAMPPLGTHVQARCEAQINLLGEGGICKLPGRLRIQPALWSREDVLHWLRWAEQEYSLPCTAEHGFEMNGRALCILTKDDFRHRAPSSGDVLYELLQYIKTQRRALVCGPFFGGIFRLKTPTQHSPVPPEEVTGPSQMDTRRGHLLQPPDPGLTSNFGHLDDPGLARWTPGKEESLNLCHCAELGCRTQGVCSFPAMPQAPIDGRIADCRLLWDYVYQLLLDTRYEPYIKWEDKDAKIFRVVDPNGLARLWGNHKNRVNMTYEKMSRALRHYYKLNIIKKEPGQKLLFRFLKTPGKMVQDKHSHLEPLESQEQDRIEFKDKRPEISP
# Outline: as §1
# [8] = target: T6, ETV3 (Homo sapiens, UniProt P41162-2 1-143); conditions: protein: recombinant; tags: N-terminal GST; dsDNA, one strand shown
# T6 sequence: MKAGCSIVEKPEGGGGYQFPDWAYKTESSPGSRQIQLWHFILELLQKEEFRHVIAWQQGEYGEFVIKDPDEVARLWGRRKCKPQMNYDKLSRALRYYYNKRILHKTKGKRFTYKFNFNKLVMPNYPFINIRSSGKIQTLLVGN
# Outline: as §1
# [9] = target: ETV6 (Homo sapiens, UniProt P41212 1-452); conditions: protein: recombinant; tags: N-terminal GST; dsDNA, one strand shown
# Chain of ETV6 (P41212 whole entry): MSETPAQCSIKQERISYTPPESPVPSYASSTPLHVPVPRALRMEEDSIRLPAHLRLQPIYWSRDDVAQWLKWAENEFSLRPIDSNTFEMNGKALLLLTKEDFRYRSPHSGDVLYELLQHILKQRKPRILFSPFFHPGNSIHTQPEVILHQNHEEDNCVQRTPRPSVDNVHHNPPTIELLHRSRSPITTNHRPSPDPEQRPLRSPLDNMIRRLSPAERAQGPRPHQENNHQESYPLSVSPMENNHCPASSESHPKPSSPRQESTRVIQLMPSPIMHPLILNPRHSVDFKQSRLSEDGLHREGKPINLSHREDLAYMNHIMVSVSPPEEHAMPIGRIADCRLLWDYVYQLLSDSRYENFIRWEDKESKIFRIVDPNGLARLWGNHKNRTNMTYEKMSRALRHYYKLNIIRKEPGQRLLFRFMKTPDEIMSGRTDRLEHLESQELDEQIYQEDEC
# Outline: as §1
sequence,measurement,setting,value
AGAAAC,binding signal,[1],"1.04 fold enrichment (6-mer frequency, TF over GST control)"
same,binding signal,[2],"1.02 fold enrichment (6-mer frequency, TF over GST control)"
same,binding signal,[3],"1.78 fold enrichment (6-mer frequency, TF over GST control)"
same,binding signal,[4],"1.01 fold enrichment (6-mer frequency, TF over GST control)"
same,binding signal,[5],"1.02 fold enrichment (6-mer frequency, TF over GST control)"
same,binding signal,[6],"1.05 fold enrichment (6-mer frequency, TF over GST control)"
same,binding signal,[7],"1.16 fold enrichment (6-mer frequency, TF over GST control)"
same,binding signal,[8],"1.01 fold enrichment (6-mer frequency, TF over GST control)"
same,binding signal,[9],"1.03 fold enrichment (6-mer frequency, TF over GST control)"

# — paper PMC7862700, “An all-to-all approach to the identification of sequence-specific readers for epigenetic DNA modifications on cytosine”
